GPR151 ag – human GPR151 activation; 650,000 tested, 1% active; activation, % at 11.2 µM; AID 1508602; Q8TDV0; PathHunter beta-arrestin GPR151 cells, luminescence; in the data active = activation above about 4.9%;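 note: 0% = median of compound wells and 100% = cells with positive control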
Target sequence (Q8TDV0 whole entry, looked up): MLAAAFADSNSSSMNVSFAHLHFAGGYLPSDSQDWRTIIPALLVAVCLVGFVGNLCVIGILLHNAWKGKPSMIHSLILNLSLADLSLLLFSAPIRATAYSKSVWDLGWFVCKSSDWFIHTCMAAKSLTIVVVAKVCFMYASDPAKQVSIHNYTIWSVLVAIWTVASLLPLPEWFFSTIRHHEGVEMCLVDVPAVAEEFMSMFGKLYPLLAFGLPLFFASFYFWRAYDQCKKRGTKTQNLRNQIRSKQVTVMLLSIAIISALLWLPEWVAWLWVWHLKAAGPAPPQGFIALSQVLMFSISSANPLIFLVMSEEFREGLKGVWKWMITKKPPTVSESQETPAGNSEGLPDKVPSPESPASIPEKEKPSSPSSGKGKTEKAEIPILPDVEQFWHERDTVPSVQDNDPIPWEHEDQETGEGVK
MITF inh – inhibitors of human MITF | O75030 | AlphaScreen MITF homodimerization, bead proximity signal | inhibition, % at 2.6 µM | 650,000 tested, 0.91% active | AID 1259374; in the data active = inhibition above about 50%;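 note: 0% = vehicle wells with protein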
TEAD-YAP block – TEAD-YAP interaction inhibition | 640,000 tested, 1.4% active | HEK-TIYL cells, TEAD-Gal4/YAP UAS-luciferase luminescence | AID 1259422 | inhibition, % at 9.12 µM; in the data active = inhibition above about 32%;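 note: 0% = median of test compound wells and 100% = reference inhibitor wells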
FBW7 activator – activators of human E3 ligase FBW7; AID 1259310; Q969H0; 650,000 tested, 0.13% active; normalized activity (activation), % at 26.1 µM; AlphaScreen FBW7–phospho-cyclin E peptide binding, activator screen; in the data active = normalized activity above about 1.9%;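 note: purified mutant Fbw7 with reduced substrate affinity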
Active calls of the source: *; . = no result shown; ! = a repeat was not active. Only some compounds are listed: those with a hit (about 3.4% of all), similar ones and a draw of the others.

SMILES	GPR151 ag	MITF inh	TEAD-YAP block	FBW7 activator
Fc1ccccc1Oc1nc(N2CCOCC2)nc(N2CCOCC2)n1	-0.4	6.6	-4.1	0.7
CC(C)(C)c1ccc(C2=N/C(=C\c3ccc4ccccc4c3)C(=O)O2)cc1	-0.3	1.4	-5.6	0.0
CCOC(=O)c1[nH]c(C)c(C(=O)Nc2ccccc2OC)c1C	-0.5	17.3	58.6*	0.9
COc1ccc(NS(=O)(=O)c2cc(Br)cc3c2N(C(C)=O)CC3)cc1	1.0	9.8	44.2*	0.1
COc1ccc(-c2cc(N3CCN(C/C=C/c4ccccc4)CC3)ncn2)cc1	0.8	-8.9	35.3*	0.0
c1ccc(-n2cnc3c(NCc4nc5ccccc5[nH]4)nc(N4CCC(N5CCOCC5)CC4)nc32)cc1	-0.9	8.1	44.5*	-0.2
O=C(CCC(=O)Nc1cc(C(F)(F)F)ccc1Cl)N/N=C\c1ccc(O)cc1O	1.5	10.1	43.7*	-0.5
CC1=NN(c2ccccc2)C(=O)C1N=Nc1cccc(O)c1 (configuration not stated)	-0.9	26.4	48.7*	-0.7
O=[N+]([O-])c1cccc(C2Nc3ccc4ccccc4c3C3C=CCC32)c1 (configuration not stated)	0.3	3.2	40.2*	0.0
O=C(Cc1ccc(Br)cc1)Nc1ccncc1	1.6	-5.0	50.5*	0.1
CCC(=O)NC(c1ccccc1Cl)c1cc([N+](=O)[O-])c2cccnc2c1O (configuration not stated)	-0.6	71.9*	2.6	-0.9
O=C(N/N=C/c1ccc2c3c(cccc13)CC2)C1COc2ccccc2O1 (configuration not stated)	-1.1	-23.3	48.9*	0.0
Cc1nc2ccc(NC(=O)c3ccc(S(=O)(=O)N(C)C)cc3)cc2c(=O)n1-c1ccc(Cl)cc1	-0.4	18.7	37.6*	0.4
Nc1nc(Nc2ccc(C(F)(F)F)cc2)nc2c1ncn2CCN1CCCC1=O	0.6	8.9	-12.6	0.5
O=[N+]([O-])c1ccc(OCCCCn2cncn2)cc1	-0.9	41.2	6.1	-0.6
COc1ccc(CN2CCN(C(=O)c3ccccc3)CC2)c(OC)c1OC	0.3	25.3	-5.8	0.0
N#Cc1c(NC(=O)COc2cccc3ccccc23)sc2c1CCCC2	1.5	15.3	-10.8	2.0*
Cc1onc(-c2ccccc2Cl)c1C(=O)Nc1cccc2ccc(-n3ccnc3)nc12	2.5	-1.8	18.9	-0.2
Oc1c(I)cc(Cl)c2cccnc12	0.1	4.4	-7.3	-0.2
O=C1C(N2CCCCC2)=C/C(=N/S(=O)(=O)c2ccccc2)c2ccccc21	-1.8	12.9	-6.2	0.0
O=C(NCC1CCCN(Cc2cccn2-c2cccnc2)C1)c1n[nH]c2ccccc12 (configuration not stated)	-1.7	-2.4	-6.5	-0.2
CCCCOC(=O)c1cccc(NC(=O)c2ccc(C(C)(C)C)cc2)c1	1.2	-7.1	52.1*	0.1
CCC(=O)NC(c1ccc([N+](=O)[O-])cc1)c1ccc2cccnc2c1O (configuration not stated)	0.2	-18.9	85.0*	-0.2
Fc1ccc(CN2CCC(N3CCCCC3)CC2)cc1	-0.3	45.4	9.8	-0.2
Fc1cc(-c2ccnc(Nc3ccc(N4CCOCC4)cc3)n2)cc(N2CCN(C3CC3)CC2)c1	0.1	1.8	47.5*	-0.3
SMILES	GPR151 ag	MITF inh	TEAD-YAP block	FBW7 activator
CC1CCc2nc(NC(=O)CSc3nc4ccccc4o3)sc2C1 (configuration not stated)	2.0	0.8	66.6*	-0.1
Cc1cccc2nc(NC(=O)c3ccc(Oc4ccccc4)cc3)sc12	1.0	-13.9	52.1*	0.0
c1ccc(CNc2nc(Nc3ccc4ncccc4c3)nc3c2ncn3-c2ccccc2)cc1	1.5	-4.2	-4.4	0.0
COCCOC(=O)C1=C(C)NC2=C(C(=O)CC(c3cccs3)C2)C1c1ccc(F)cc1 (configuration not stated)	-0.4	1.1	36.4*!	-0.1
Cc1cc(C)c(C#N)c(SCc2nnc(-c3ccc(Cl)cc3)o2)n1	-0.7	3.9	29.0	-0.1
COc1cnc(-c2ccccn2)nc1-c1ccccc1	3.3	18.3	40.3*	-1.1
CC(C)(C)c1nnc(Nc2ccccc2F)[nH]c1=O	3.3	15.9	-4.9	0.3
COc1ccc(SCCC(=O)Nc2nc3ccccc3s2)cc1	0.9	8.1	-0.4	0.9
O=C(Cc1ccc(F)cc1)Nc1ccc(Nc2cc(-n3ccnc3)ncn2)cc1	-2.0	9.7	13.1	0.2
O=C(CCc1ccccc1)NN1C(=O)CCC1=O	0.3	-2.5	-1.7	-0.3
Cc1nn(C)c(C)c1-c1nc(NC2CC2)c2ncn(-c3ccsc3)c2n1	2.1	0.7	40.3*	0.0
O=c1c(-c2cnn(-c3ccccc3)c2)coc2cc(O)ccc12	-2.1	-21.7	33.0*	0.1
CCCCCCCCCCCCCCCCOC[C@@H](CO)SC(C)=O	-2.5	-1.1	.	.
Oc1cccc(C=Nc2ccc(Br)cc2)c1O	3.2	-14.5	-6.5	-0.2
Cc1cc(C(=O)COC(=O)c2cc(Cl)cc(Cl)c2)c(C)n1C	-1.2	-1.1	-8.5	0.0
O=C(Nc1cc(F)cc(F)c1)c1ccc(NCc2ccc(Cl)c(Cl)c2)c([N+](=O)[O-])c1	-0.3	9.0	-1.3	0.0
CC(C)[C@@H](CO)Nc1ccnc2c(-c3ccccc3F)cnn12	2.6	10.1	55.6*	0.1
CC(C)CCC1=NN(C(=O)c2ccc([N+](=O)[O-])cc2)C(O)(C(F)(F)F)C1 (configuration not stated)	-0.1	13.8	6.3	0.1
Nn1cnn2c(SCC(=O)Nc3cc(Cl)cc(Cl)c3)nnc12	3.0	-4.8	1.4	0.1
Nc1nc2ccc(OC(F)(F)F)cc2s1	-1.5	-7.8	-18.0	0.0
CCOC(=O)N1CCc2c(sc(NC(=O)/C=C/c3ccccc3)c2C(N)=O)C1	-1.7	6.7	39.6*	0.2
Cc1ccc(OCC(=O)Nc2cccnc2)cc1C	-1.1	-2.5	-19.8	0.0
CCNc1cc(C)nc(NCCNC(=O)Nc2cc(Cl)ccc2OC)n1	-0.7	1.6	32.6*	-0.1
O=C(O)CCCN1C(=O)/C(=C\c2ccc(OC(F)F)cc2)SC1=S	2.4	7.5	58.8*	0.1
Cn1c(/C=C/c2ccccc2)c([N+](=O)[O-])c(=O)n(C)c1=O	-0.5	-5.7	25.2	-0.4
SMILES	GPR151 ag	MITF inh	TEAD-YAP block	FBW7 activator
O=C(Nc1ccccc1)c1cccc(S(=O)(=O)N2CCCc3ccccc32)c1	2.9	6.1	2.6	0.2
c1ccc(COc2ccc(OCCn3cncn3)cc2)cc1	-1.3	1.8	-16.8	0.2
Cc1nc(NCc2ccc(Cl)cc2)c2c(C)c(C)sc2n1	-0.3	12.5	39.2*	-0.1
COCCn1c(=NC(=O)CN2C(=O)CCC2=O)sc2cc(Br)ccc21	-0.3	0.5	1.2	0.1
O=C(NCc1ccc2c(c1)OCO2)c1cc(COc2ccc3ncccc3c2)on1	1.2	3.6	34.6*	0.1
COc1ccc(-c2nc(-c3ccccc3)no2)cc1	-7.8	1.4	52.6*	0.4

Compound activity from PubChem BioAssay.
